# Screening data (PubChem BioAssay)
# Methyltransferases: Primary Screen for Target Class Profiling of Small Molecule Inhibitors of Methyltransferases; purified enzyme, MTase-Glo SAH luminescence; active compounds read low; 3.9% of 25,000 active; calls only at 40 µM; call rule not given here
#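 Each enzyme was assayed with SAM and its substrate. SAH formation detected by MTase-Glo luminescence; single-point 40 uM screen[…].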
# MTase-Glo counter: counter-screen for methyltransferase inhibitors: coupling enzymes without methyltransferase; Potency, µM (top dose mostly 57.3 µM), for the others: at the highest dose activity change, negative = inhibition, hits mostly inhibitors; 6% of 180 active; AID 1745851; shares compounds with Methyltransferases; MTase-Glo coupled enzymes, SAH conversion luminescence, no MTase; active means well fitted inhibition curve with a large enough effect; further: potency means the concentration at half of the fitted maximal effect
# * = called active by the depositor; i = inactive; + = active, no number; [ ] = remark or other dose. The entries come from a sample that favours hits as a whole. On the % scale 0 is the no-effect control and ±100 the full control effect.
SMILES,Methyltransferases,others
CCOC(=O)c1cc2n(n1)CC(C)(C(=O)NC1CCCC1)N(c1ccccc1CC)C2=O (configuration not stated),i,
CC(C)Cn1c(=O)c2ccccc2n2c(=O)n(CC(=O)NCc3ccccc3Cl)nc12,i,
CC(C)OCCCn1c(=O)c2ccccc2n2c(=O)n(CC(=O)Nc3cc(F)ccc3F)nc12,i,
O=C(c1c(F)ccc(NS(=O)(=O)N2CC[C@@H](F)C2)c1F)c1c[nH]c2ncc(-c3cnc(C4CC4)nc3)cc12,i,
Cc1ccc(-c2ccc(N)nc2)c2cccnc12,+,MTase-Glo counter=-6%
CC(C)c1nccn1CCCNC(=O)c1ccc(N2CCCC(CO)C2)nc1 (configuration not stated),+,MTase-Glo counter=1%
CCCn1c(=O)c2ccccc2n2c(SCC(=O)NCc3ccc(C)cc3)nnc12,i,
COc1ccc(-c2[nH]nc3ncc(C(=O)N4CCC(c5ccccc5)CC4)nc23)c(C)c1,+,MTase-Glo counter=-11%[85.7 µM]
C=CCNC(=O)c1cc2n(n1)CC(C)(C(=O)NCc1ccc(F)cc1)N(C)C2=O (configuration not stated),i,
O=C(c1ccncc1)N1CCCC(CN2CCCC2)CC1 (configuration not stated),i,
CCCn1c(C)cnc1CC1CCCN(S(=O)(=O)c2cc(OC)ccc2OC)C1 (configuration not stated),i,
CCCn1c(=O)c2ccc(Cl)cc2n2c(=O)n(CC(=O)NCc3cccc(OC)c3)nc12,i,
CCCCN(C)C(=O)c1c(C)sc2ccn(CCC)c(=O)c12,+,MTase-Glo counter=-1%
CC1(C(=O)NC2CCCCCCC2)Cn2c(cc3sccc32)C(=O)N1c1cccc(F)c1 (configuration not stated),i,
O=C(Cn1c(=O)n2nc(-c3ccc(F)cc3)nc2c2ccccc21)N1CCN(c2ccc(F)cc2)CC1,i,
COc1cc2c(Nc3ccc(Cl)c(Cl)c3F)ncnc2cc1OCC1C[C@@H]2CN(C)C[C@@H]2C1 (some centres not stated),+,
OC[C@H]1O[C@@H](O[C@H]2[C@H](O)[C@@H](CO)O[C@@H](OCc3ccccc3)[C@@H]2O[C@@H]2OC[C@](O)(CO)[C@H]2O)[C@H](O)[C@@H](O)[C@@H]1O,i,
CC1(C(=O)NC2CCCCCC2)Cn2nc(-c3ccco3)cc2C(=O)N1CCc1ccc(Cl)cc1 (configuration not stated),i,
CCOc1cccc(C2c3cccn3-c3sc4c(c3CN2C(=O)NCCC(=O)OC)CCCC4)c1 (configuration not stated),i,
Cn1cc2c3c(cccc31)CN(C(=O)c1ccccc1F)CC2,+,MTase-Glo counter=-3%
CN1C(=O)c2cc(C(=O)NCc3ccco3)nn2CC1(C)C(=O)NCc1ccccc1 (configuration not stated),i,
COc1ccc2c(c1)C(CN1CCN(c3ccc4oc(C(=O)O)cc4c3Cl)CC1)=CC(C)(C)CO2,+,MTase-Glo counter=-6%
CC1(C(=O)NC2CCCCCC2)Cn2nc(-c3ccco3)cc2C(=O)N1Cc1ccc2c(c1)OCO2 (configuration not stated),i,
CC(C/C=C/C(C)(C)O)C1CCC(C)(O)C(O)C1 (configuration not stated),i,
Cc1ccc(NS(=O)(=O)c2cc3c(cc2Cl)n(C)c(=O)n3C)cc1,i,
SMILES,Methyltransferases,others
Cc1ccc(CCN2C(=O)CSc3c(c4ccccc4n3C)C2C(=O)NCc2ccccc2)cc1 (configuration not stated),i,
CC(C)n1nc(C#Cc2ccccc2)c2c(N)ncnc21,i,
C=C1C(=O)O[C@@H]2[C@H]3C(C)=CC(=O)C3=C(C)[C@@H](OC(=O)/C(C)=C\C)[C@H](O)[C@@H]12,i,
CCCn1c(=O)c2cc(F)ccc2n2c(SCC(=O)Nc3ccccc3Cl)nnc12,i,
COc1cccc(C2c3cccn3-c3sc4c(c3CN2C(=O)Nc2ccccc2C)CCCC4)c1 (configuration not stated),i,
CC(C)OCCCNC(=O)c1cc2n(n1)CC(C)(C(=O)NCc1ccccc1)N(C)C2=O (configuration not stated),i,
O=C1CN(Cc2cccc(F)c2)S(=O)(=O)c2ccccc2N1Cc1ccc(Cl)cc1,i,
O=C(CCCc1nnc2n3nc(-c4ccccc4)nc3c3ccccc3n12)NCCc1ccc(Cl)cc1,i,
Cc1ccc(N2C(=O)c3cc4sccc4n3CC2(C)C(=O)NC2CCCC2)cc1C (configuration not stated),i,
O=C(Cn1c(=O)oc2cc(S(=O)(=O)NCc3ccccc3)ccc21)Nc1ccc(F)cc1,i,
Cc1ccc(Cl)cc1N1CCN(C(=O)CCc2nnc3n(CC(C)C)c(=O)c4ccccc4n23)CC1,i,
